The values that follow come from PubChem BioAssay.

Test [1] deals with Wnt5a (protein binding on small-molecule microarray). The test can be described thus: Wnt5a binders on small-molecule microarray, primary screen, biophysical, 635/667 nm fluorescence (AID 1142).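 Also: fluorescence read at 667 nm with signal to noise per printed feature.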 To be noted: 635 nm fluorescence, higher = more signal.
Test [2] can be described thus: cell viability in Huh7 cells, primary screen, cytotoxicity control for HCV replication inhibitor project, CellTiter-Glo luminescence, basal, 48 h (AID 1143).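 Also: Huh7 hepatoma cells carrying a hepatitis C replication reporter with no stimulus; test concentration not given here.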 To be noted: Huh7 HCV replicon, higher = more signal, called active from +8 up or from −8 down. (ATP-based viability assays read luminescence as a measure of living cells.)
Test [3] can be described thus: P. aeruginosa biofilm formation inhibitors, primary screen, PAO1 strain, BacTiter-Glo luminescence, LB-PBS (AID 1144). To be noted: 12 h, higher = more signal.
Test [4] is described as follows: CREB reporter modulators without forskolin, primary screen, cell-based, PC12, CRE-LacZ reporter, unstimulated (AID 1145). To be noted: no forskolin, luminescence, 4.5 h, higher = more signal, called active from +8 up or from −8 down.
Test [5] in a line: CREB reporter modulators under forskolin, primary screen, cell-based, PC12, CRE-LacZ reporter, forskolin-stimulated (AID 1146).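 Also: PC12 cells with 6xCRE LacZ reporter stimulated by forskolin 10 µM; beta-galactosidase reporter signal reflecting CREB driven transcription.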 To be noted: luminescence, 4.5 h, higher = more signal, called active from +8 up or from −8 down.
In test [6] the target is Streptavidin (Streptomyces avidinii) (UniProt P22629). The test can be described thus: streptavidin binders on small-molecule microarray, primary screen, artefact control for SMM compound annotation, biophysical, 635/667 nm fluorescence (AID 1147).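 Also: signal reflects streptavidin binding to arrayed compounds as a control protein.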 To be noted: streptavidin binding, higher = more signal.
Test [7] in a line: small-molecule binders of probe aInhba, primary screen, biochemical, small-molecule microarray, 635/667 nm fluorescence (AID 1148).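 Also: score merges 667nm spot fluorescence with signal-to-noise for antibody binding to printed compounds.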 To be noted: higher = more signal.
Test [8] addresses Torsin-1A (Homo sapiens) (UniProt O14656). The test can be described thus: torsin A binders from cell lysate, primary screen, small-molecule microarray, wild-type, 635/667 nm (AID 1149). To be noted: COS7 hTOR1A-WT lysate, 635 nm fluorescence, higher = more signal.
The target is the same in test [9]. The test can be described thus: small-molecule binders of mutant TOR1A in lysate, primary screen, cell lysate, small-molecule microarray, COS7 lysate, 635/667 nm fluorescence (AID 1150).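 Also: score pools 667 nm emission and signal to noise measuring lysate protein binding.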 To be noted: COS7 hTOR1A mutant lysate, 635 nm fluorescence, higher = more signal.
In test [10] the test system is Sonic hedgehog protein (Shh). The test is described as follows: small-molecule binders of Shh protein, primary screen, biochemical, small-molecule microarray, 635/667 nm fluorescence (AID 1151).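 Also: Shh protein binding to compounds spotted on small-molecule microarray slides; score combines spot fluorescence intensity with signal-to-noise across triplicate slides.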 To be noted: small-molecule microarray binding, 635 nm fluorescence; higher = more signal.
Test [11] is described as follows: E. coli DRC41 culture turbidity changes, primary screen, E. coli filamentation inducer project, strain DRC41, OD650, 48 h (AID 1152).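 Also: E. coli MC1000 strain DRC41 lacking acrAB efflux pump and sulA.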 To be noted: E. coli DRC41 (acrAB sulA), higher = more signal, called active from +8 up or from −8 down.
A short description of test [12]: small-molecule binders of probe aLefty1, primary screen, biochemical, small-molecule microarray, 635/667 nm fluorescence (AID 1153).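 Also: score merges spot fluorescence with signal-to-noise ratio from the scanned slide images.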 To be noted: higher = more signal.
Test [13] can be described thus: PSAC antagonists in infected red cells, primary screen, cell-based, P. falciparum Indochina, OD700, 1 h (AID 1154). To be noted: P. falciparum Indochina infected RBC osmotic lysis, higher = more signal, called active from +8 up or from −8 down.
Test [14] is described as follows: PSAC antagonists in infected red cells, primary screen, cell-based, P. falciparum Indochina, OD700, 2 h (AID 1155).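 Also: lysis reports solute entry through the parasite surface anion channel PSAC; channel blockers reduce lysis of infected cells.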 To be noted: P. falciparum Indochina infected erythrocytes, osmotic lysis OD700; higher = more signal, called active from +8 up or from −8 down.
Test [15] can be described thus: osmotic lysis modulators in infected erythrocytes, primary screen, PSAC antagonist project, cell-based, P. falciparum Indochina, OD700, 3 h (AID 1156). To be noted: higher = more signal, called active from +8 up or from −8 down.
Test [16] in a line: PSAC antagonists in infected red cells, primary screen, cell-based, P. falciparum Indochina, OD700, 18 h (AID 1157). To be noted: P. falciparum Indochina infected erythrocytes, osmotic lysis OD700, 18 h; higher = more signal, called active from +8 up or from −8 down.
The nature of test [17]: modulators of S6 phosphorylation in cells, primary screen, cell-based, A549, cytoblot, luminescence, serum-stimulated (AID 1158).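 Also: serum-stimulated A549 lung adenocarcinoma cells; signal is phosphorylated S6 detected by cytoblot immunostaining with HRP secondary.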 To be noted: A549 phospho-S6 cytoblot, 5 h, higher = more signal.
Test [18] concerns the target NADPH oxidase 2 (Homo sapiens) (UniProt P04839). The test is described as follows: NOX2-dependent H2O2 signal modulators, primary screen, NOX inhibitor project, cell-based, HEK293-NOX2, PMA-stimulated, Amplex Red fluorescence (AID 1159). Also: test concentration not given here. To be noted: 45 min, higher = more signal, called active from +8 up or from −8 down.
Test [19] deals with NADPH oxidase 4 (Homo sapiens) (UniProt Q9NPH5). The test can be described thus: NOX4-dependent H2O2 signal modulators, primary screen, NOX inhibitor project, cell-based, HEK293-NOX4, tetracycline-induced, Amplex Red fluorescence (AID 1160). To be noted: 45 min, higher = more signal, called active from +8 up or from −8 down.
Test [20] has as its target NADPH oxidase 5 (Homo sapiens) (UniProt Q96PH1). The test is described as follows: NOX5-dependent H2O2 signal modulators, primary screen, NOX inhibitor project, cell-based, HEK293-NOX5, Amplex Red fluorescence (AID 1161). To be noted: HEK293-NOX5, ionomycin, 45 min, higher = more signal.

Activity calls are given as the source filed them. Unless noted, no rule for the calls is given here.

Chain of Torsin-1A (Homo sapiens) (O14656 whole entry, looked up): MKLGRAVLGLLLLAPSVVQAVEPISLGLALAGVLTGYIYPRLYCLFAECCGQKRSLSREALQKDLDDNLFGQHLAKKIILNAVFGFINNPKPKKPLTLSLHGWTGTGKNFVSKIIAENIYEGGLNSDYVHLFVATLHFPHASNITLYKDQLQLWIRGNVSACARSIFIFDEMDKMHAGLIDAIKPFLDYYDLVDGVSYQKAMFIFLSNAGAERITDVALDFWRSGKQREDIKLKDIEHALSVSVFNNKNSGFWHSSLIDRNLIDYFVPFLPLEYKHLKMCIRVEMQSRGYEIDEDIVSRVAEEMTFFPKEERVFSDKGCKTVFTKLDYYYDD
Chain of Streptavidin (Streptomyces avidinii) (P22629 whole entry, looked up): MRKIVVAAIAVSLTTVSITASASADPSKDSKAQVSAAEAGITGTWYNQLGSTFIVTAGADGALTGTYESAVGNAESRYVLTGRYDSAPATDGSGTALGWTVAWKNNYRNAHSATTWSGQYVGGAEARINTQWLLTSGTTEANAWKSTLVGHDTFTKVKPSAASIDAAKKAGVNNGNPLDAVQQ
Chain of NADPH oxidase 4 (Homo sapiens) (Q9NPH5 whole entry, looked up): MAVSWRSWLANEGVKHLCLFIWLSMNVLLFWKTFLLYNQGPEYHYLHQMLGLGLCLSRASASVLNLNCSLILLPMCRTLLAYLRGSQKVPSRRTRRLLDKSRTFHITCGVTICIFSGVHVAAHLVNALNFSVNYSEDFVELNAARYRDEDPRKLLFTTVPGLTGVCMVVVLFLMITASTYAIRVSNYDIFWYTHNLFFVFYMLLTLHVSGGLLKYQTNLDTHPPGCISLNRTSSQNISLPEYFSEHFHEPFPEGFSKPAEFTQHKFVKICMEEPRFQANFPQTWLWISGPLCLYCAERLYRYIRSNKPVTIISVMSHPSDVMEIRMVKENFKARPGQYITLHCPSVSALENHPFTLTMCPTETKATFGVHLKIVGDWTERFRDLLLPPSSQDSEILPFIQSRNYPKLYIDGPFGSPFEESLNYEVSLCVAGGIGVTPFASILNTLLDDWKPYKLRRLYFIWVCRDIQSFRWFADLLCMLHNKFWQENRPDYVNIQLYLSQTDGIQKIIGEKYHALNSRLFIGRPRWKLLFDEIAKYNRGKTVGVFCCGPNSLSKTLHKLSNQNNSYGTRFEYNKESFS
Chain of NADPH oxidase 2 (Homo sapiens) (P04839 whole entry, looked up): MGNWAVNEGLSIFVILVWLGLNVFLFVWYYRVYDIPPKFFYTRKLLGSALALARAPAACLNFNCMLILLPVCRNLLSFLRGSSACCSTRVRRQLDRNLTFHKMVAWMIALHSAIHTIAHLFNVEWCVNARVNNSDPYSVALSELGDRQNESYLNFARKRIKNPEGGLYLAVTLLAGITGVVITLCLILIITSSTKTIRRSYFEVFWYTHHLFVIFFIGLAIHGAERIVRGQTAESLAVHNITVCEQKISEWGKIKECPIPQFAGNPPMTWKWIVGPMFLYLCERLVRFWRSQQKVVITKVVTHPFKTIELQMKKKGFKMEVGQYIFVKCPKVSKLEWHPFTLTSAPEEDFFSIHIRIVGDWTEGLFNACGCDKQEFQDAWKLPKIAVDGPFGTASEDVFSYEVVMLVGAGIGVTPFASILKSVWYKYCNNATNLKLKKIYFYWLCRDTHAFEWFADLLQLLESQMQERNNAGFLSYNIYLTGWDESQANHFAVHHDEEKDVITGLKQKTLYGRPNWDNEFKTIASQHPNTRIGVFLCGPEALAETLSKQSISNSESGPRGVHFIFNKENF
Chain of NADPH oxidase 5 (Homo sapiens) (Q96PH1 whole entry, looked up): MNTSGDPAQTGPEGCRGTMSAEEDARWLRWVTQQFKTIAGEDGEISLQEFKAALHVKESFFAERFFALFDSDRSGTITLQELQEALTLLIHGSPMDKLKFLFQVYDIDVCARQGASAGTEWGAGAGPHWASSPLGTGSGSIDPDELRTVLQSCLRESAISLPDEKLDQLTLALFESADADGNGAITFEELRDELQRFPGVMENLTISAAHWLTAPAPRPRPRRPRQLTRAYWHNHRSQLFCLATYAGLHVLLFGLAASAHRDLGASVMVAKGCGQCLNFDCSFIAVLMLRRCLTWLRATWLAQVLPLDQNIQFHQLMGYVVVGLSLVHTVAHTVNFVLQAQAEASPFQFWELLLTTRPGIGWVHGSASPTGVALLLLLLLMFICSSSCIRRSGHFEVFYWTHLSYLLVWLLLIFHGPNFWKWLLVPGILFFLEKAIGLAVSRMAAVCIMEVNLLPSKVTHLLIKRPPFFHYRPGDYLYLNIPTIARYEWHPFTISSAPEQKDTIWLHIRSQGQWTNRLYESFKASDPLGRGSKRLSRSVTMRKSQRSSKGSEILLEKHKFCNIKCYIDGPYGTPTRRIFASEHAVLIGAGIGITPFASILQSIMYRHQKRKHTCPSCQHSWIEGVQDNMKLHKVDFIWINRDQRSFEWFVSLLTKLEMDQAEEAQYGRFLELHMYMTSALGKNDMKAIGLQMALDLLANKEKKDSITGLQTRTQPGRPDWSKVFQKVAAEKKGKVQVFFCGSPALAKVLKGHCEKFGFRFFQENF

For the molecule `COCCOC(=O)N1C(=O)[C@@]2(c3cc(C#CC4(O)CCCCCC4)ccc31)[C@H](c1ccc(O)cc1)N1[C@H](c3ccccc3)[C@H](c3ccccc3)OC(=O)[C@H]1[C@@H]2C(=O)N1CCN(c2ncccn2)CC1`, the composite z-score in test [1] was 0.623; in test [6] it was 1.33; in test [7], -0.0918; with Torsin-1A (Homo sapiens) [8] it was 0.49; in the test with Torsin-1A (Homo sapiens) [9], 0.813; in [10], 0.185. The same molecule had a composite z-score in test [12] of 0.477. Further, the z-score is -1.53 (inactive) in test [2]; -0.127 (inactive) in test [3]; -0.141 (inactive) in test [4]; 0.0053 (inactive) in test [5]; -0.533 (inactive) in test [11]; 0.138 (inactive) in test [13]. Besides, the z-score in test [14] was 0.525 (inactive); in test [15], -0.166 (inactive); in test [16], -0.0236 (inactive); in test [17], 0.159; in [18] it was 1.54 (inactive); in [19], 0.996 (inactive). The same molecule returned a z-score in [20] of 1.11.

Regarding `COCC(=C=CC[C@H](O)c1ccccc1OCCO)C[C@H](O)c1ccccn1`, the composite z-score in test [1] was 0.0611; in test [6], -0.303; in [7], -0.154; with Torsin-1A (Homo sapiens) [8], -0.556; with Torsin-1A (Homo sapiens) [9], 0.71; in [10], 0.43. The same molecule had a composite z-score in test [12] of -0.224. Besides, the z-score in test [2] is -0.0701 (inactive); in test [3] it was -0.214 (inactive); in [4] it was 1.04 (inactive); in [5], 0.126 (inactive); in [11], 0.769 (inactive); in [13], 3.61 (inactive). Besides, the z-score in [14] is 1.12 (inactive); in test [15] it was 1.74 (inactive); in [16] it was 0.382 (inactive); in test [17] it was 0.658; in [18], 0.251 (inactive); in test [19] it was -0.831 (inactive). In test [20], this molecule displayed a z-score of -0.926.

Consider `CCCCC=C[C@@H](NC(=O)OCc1ccccc1Cl)c1ccccc1`, for which the composite z-score in test [1] is 1.45; in [6] it was 0.484; in [7] it was 0.592; with Torsin-1A (Homo sapiens) [8] it was -0.266; in the test with Torsin-1A (Homo sapiens) [9], 0.665; in test [10] it was 0.62. The molecule further returned a composite z-score in [12] of 2.4. For the same molecule, the z-score in test [2] was -0.392 (inactive); in test [3] it was -0.146 (inactive); in test [4], 0.394 (inactive); in test [5] it was 1.02 (inactive); in test [11], -2.07 (inactive); in test [13] it was 0.278 (inactive). Further, the z-score in test [14] was 0.894 (inactive); in test [15], 0.806 (inactive); in test [16] it was 0.887 (inactive); in test [17], -0.0327; in test [18] it was 0.027 (inactive); in [19], -0.52 (inactive). This molecule yielded a z-score in [20] of 1.24.

Take `Cn1cccc1C(O)C1C=CC2C(=O)N(c3ccccc3)C(=O)C2N1Nc1ccccc1` (stereo not given): the composite z-score stood at 0.402 in test [1]; 1.77 in test [6]; 0.153 in test [7]; 0.478 with Torsin-1A (Homo sapiens) [8]; 0.726 with Torsin-1A (Homo sapiens) [9]; 0.379 in [10]. Also, the composite z-score in test [12] was determined as 0.358. In addition, the z-score in [2] is 0.525 (inactive); in test [3], -0.758 (inactive); in [4] it was -0.525 (inactive); in test [5], -0.0981 (inactive); in test [11], -0.548 (inactive); in test [13], 2.42 (inactive). Also, the z-score in test [14] is 1.31 (inactive); in [15], 0.361 (inactive); in [16], 1.44 (inactive); in [17], -0.55; in test [18] it was -1.34 (inactive); in test [19], -1.94 (inactive). In test [20], this molecule registered a z-score of -1.81.
